In PubChem BioAssay (Tox21):
Records with an inconclusive call do not appear. A number with no mark means an inactive call. Activity calls are given as the source filed them. Calls follow the shape of the dose curve; as a rule, active = well fitted cell-killing curve with a large enough effect in the repeat runs; inconclusive = weak or mixed curves, or effect the other way; inactive = flat fitted curve, though single readings scatter.

Assay: qHTS assay to identify small molecule that activate the aryl hydrocarbon receptor (AhR) signaling pathway - cell viability counter screen (AID 743086); also: nearly all actives have a fitted effect of over 45% in size;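 as to viability change, negative = cytotoxic: HepG2 liver cells carrying the AhR DRE luciferase reporter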
Conditions: HepG2-AhR-luc viability, CellTiter-Fluor, 24 h; series mostly up to 70.3 µM; viability change, negative = cytotoxic: at the top concentration
Text: U.S. Tox21 Program National Center for Advancing Translational Sciences [NCATS] NIH Chemical Genomics Center [NCGC] U.S. Environmental Protection Agency [EPA] National Institutes of Environmental Health Sciences [NIEHS] National Toxicology Program [NTP] U.S. Food and Drug Administration [FDA] Tox21 Assay overview: The Aryl hydrocarbon Receptor (AhR), a member of the family of basic helix-loop-helix transcription factors, is crucial to adaptive responses to environmental changes. AhR mediates cellular responses to environmental pollutants such as aromatic hydrocarbons through induction of phase I and II enzymes but also interacts with other nuclear receptor signaling pathways A cell based HepG2-AhR-luc assay (HG2L7.5c1 cell line, developed by Dr. Michael S. Denison, University of California at Davis) was used to assess the activation of AhR. HepG2 (human hepatocellular carcinoma) cells were stably transfected with an Ah receptor-responsive firefly luciferase reporter gene plasmid containing 20 dioxin responsive elements and luciferase reporter gene. Increased luciferase activity can be used to identify the compounds that induce AhR activation. The cytotoxicity of the compounds screened against the HepG2-AhR-luc cell line was tested in parallel by measuring the cell viability using CellTiter-Fluor assay in the same wells.
Tox21 Assay Protocol Summary: 4000 cells in 5 uL/well were dispensed into white wall/solid bottom 1536-well plates using a Multidrop Combi (Thermo Fisher Scientific Inc., Waltham, MA) dispenser. After the assay plates were incubated at 37C for 5 h, 23 nL of compound or DMSO vehicle was transferred to the assay plates by a pintool station (Kalypsys, San Diego, CA). The plates were incubated at 37C for 24 hr. For cell viability measurement, 1 ul/well of CellTiter-Fluor reagent (Promega, Madison, WI) was added into the assay plates using a Flying Reagent Dispenser (FRD) (Aurora Discovery, CA),and then the assay plates were incubated at 37C for 30 min. The fluorescence intensity in the plates was measured using a ViewLux plate reader (PerkinElmer, Shelton, CT), followed by the addition of 4 uL of ONE-Glo Luciferase Assay reagent (Promega) using an FRD (Aurora Discovery). After the assay plates were incubated at room temperature for 30 min, luminescence intensity was measured using a ViewLux plate reader (Perkin Elmer).
% is scaled to controls: 0 for no effect and ±100 for the full control effect; potency is read from the fitted curve at half-maximal effect.

| SMILES | viability change, negative = cytotoxic | Potency |
| --- | --- | --- |
| CCCC(C)C | 3.58% [at 95 µM] |  |
| CCCCc1cc2ccccc2c(OCCN(C)C)n1 | -0.467% [at 32.5 µM] |  |
| CCOC(=O)CC(C)C | 7.86% |  |
| CN1CCC(OC(c2ccccc2)c2ccccc2)CC1 | -2.23% [at 32.5 µM] |  |
| C=CC(C)(CCC=C(C)C)OC(=O)c1ccccc1 (stereo not given) | -3.31% |  |
| CC[C@H](C)[C@H](N)C(=O)O | 17.6% |  |
| O=C(c1ccc(O)cc1)c1ccc(O)cc1 | -5.79% |  |
| CC[C@H](C)[C@@H](C(=O)O)n1sc2ccccc2c1=O | -5.3% |  |
| CCCCOCCOCCOCCOCCO | 11.8% |  |
| COC(=O)CSc1cc(N=c2sc(=O)n3n2CCCC3)c(F)cc1Cl | 6.28% |  |
| CN(C)CC[C@@H](c1ccc(Br)cc1)c1ccccn1 | -2.53% |  |
| O=c1c2ccccc2nnn1CCl | 3.16% |  |
| CCN1CCC[C@H]1CNC(=O)c1c(OC)ccc(Br)c1OC | 6.93% |  |
| CCc1nn(C2CCCCC2)c2cc(C3(C#N)CCC(C(=O)O)CC3)ccc12 (stereo not given) |  | 24.3 µM (active) |
| CC1(C)[C@H]2CC[C@]1(C)[C@H](O)C2 |  | inactive |
| CCCCCCCCCCCCCCC1CO1 (stereo not given) | -6.01% |  |
| CC(C)NCC(O)c1cc(O)cc(O)c1 (stereo not given) | 25.5% |  |
| NC(=S)N/N=C/c1cccnc1 | 14.6% |  |
| O=C(O)Cn1c(C(=O)Nc2nc(-c3ccccc3Cl)cs2)cc2ccccc21 | 3.25% |  |
| CN1CCC[C@@H]1c1cccnc1 | 6.54% |  |

| SMILES | viability change, negative = cytotoxic | Potency |
| --- | --- | --- |
| N=C(N=C(N)N)N1CCOCC1 | 17.2% [at 32.5 µM] |  |
| N[C@H]1C(O)O[C@H](CO)[C@H](O)[C@@H]1O (stereo not given in full) | -0.501% |  |
| Cc1ccc(C(N)=O)cc1N | 0.565% |  |
| CC(C)=CCCC(C)CC=O (stereo not given) | 0.703% |  |
| CCCCOc1cc(C(=O)OCCN(CC)CC)ccc1N | 13% [at 32.5 µM] |  |
| Cc1cccc(OCCOc2cccc(C)c2)c1 | 0.977% [at 95 µM] |  |
| NCCCOCCOCCOCCCN | 8.34% |  |
| O=C(O)C(c1ccc(Cl)cc1)c1ccc(Cl)cc1 | -2.63% |  |
| C=CCCCCCC | 0.771% |  |
| CC(=O)c1ccc2c(c1)[C@H](NC(=O)c1ccc(F)cc1)[C@@H](O)C(C)(C)O2 | 0.0373% |  |
| O=C(NS(=O)(=O)/C=C/c1cccs1)c1ccc(F)cc1Br | -2.58% |  |
| C[Si](C)O[Si](C)(C)O[Si](C)(C)O[Si](C)C | 11.9% |  |
| CC(C(=O)O)c1ccc(C(=O)c2ccccc2)s1 (stereo not given) | 7.05% [at 32.5 µM] |  |
| O=C(O)[C@@H]1[C@H]2C[C@H]3c4[nH]c5ccccc5c4CCN3C[C@@H]2CC[C@@H]1O | 12.1% [at 32.5 µM] |  |
| C=CC[N+]1([C@H]2C[C@H]3[C@@H]4CC[C@H]5C[C@H](OC(C)=O)[C@@H](N6CCCCC6)C[C@]5(C)[C@H]4CC[C@]3(C)[C@H]2OC(=O)CC)CCCCC1 | -5.2% |  |
| NC1CCN(c2nc3c(cc2F)c(=O)c(C(=O)O)cn3-c2ccc(F)cc2F)C1 (stereo not given) | 1.72% |  |
| O=C(c1ccccc1)c1ccc2n1CCC2C(=O)O (stereo not given) |  | inactive |
| NC(N)=N/N=C/c1c(Cl)cccc1Cl | -15.7% |  |
| CC(C)(C)c1ccc(S)cc1 | 8.38% |  |
| CC(=O)Nc1ccc(/C=N/NC(N)=S)cc1 |  | inactive |
